HEK293 cAMP ctrl: counter-screen for TSHR agonists: cAMP increase in parental HEK293. parental HEK293 CNG cAMP sensor, membrane potential fluorescence. Potency, µM (series often up to 57.1 µM), for inactives: top-dose activation, hits mostly activators. hit rate 2.5% among 73,000; further: potency means the concentration at half of the fitted maximal effect; % of control where 0% means no effect; nearly all actives have a fitted effect of over 55% in size
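Counterscreen for endogenous-receptor signalling: CNG-channel HEK 293 cells report cAMP rise by membrane depolarization. After 60 min dye equilibration with 100 uM RO 20-1724, compounds incubated 30 min before bottom-read fluorescence at 590 nm.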
TsaE inh: displaces an ADP probe from E. coli YjeE (TsaE). hit rate 0.05% among 71,000. P0AF67. Potency, µM. purified YjeE enzyme, qHTS inhibition assay
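Fluorescence polarization of a BODIPY Texas Red–ADP probe (2 uM) bound to purified YjeE (10 uM) was read after 15 min room-temperature incubation with compounds. Loss of polarization marks inhibitors; ADP serves as titrated control.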
BRCT PPI green: BRCA1 BRCT-phosphoprotein interaction inhibition; P38398; BRCA1 BRCT-phosphopeptide binding, green fluorescence polarization; Potency, µM (highest dose often 76.9 µM), inactives show at the highest dose activity change, negative = inhibition, hits mostly inhibitors; hit rate 0.05% among 75,000;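 further: potency means the concentration at half of the fitted maximal effect; plate controls were peptide without protein for full effect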
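Compounds were incubated for 12 min at room temperature with a complex of 100 nM fluorescein-tagged pBACH1 decapeptide and 250 nM His-tagged BRCT protein. Buffer was phosphate pH 7.3 with EDTA, DTT and Tween 20. Disruption of binding lowers the polarization signal.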
TSHR agonist: activates the human thyroid stimulating hormone receptor. P16473. HEK293-CNG-TSHR cells (CNG channel as cAMP sensor), membrane potential dye, cAMP. Potency, µM (doses to about 57.1 µM), for the others: at the top dose activation, actives largely listed as activators. hit rate 0.48% among 73,000; active means well fitted activation curve with a large enough effect in the main read-out, with a control signal flat, not every such curve was filed as active; inconclusive means small, poorly fitted or top-dose-only effect, or a change in a side signal; inactive means no such curve, though single readings can be large or run the other way; % of control where 0% means no effect;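 further: the control signal comes from parental cells without the receptor; potency means the concentration at half of the fitted maximal effect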
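cAMP rise detected as CNG-channel membrane depolarization by fluorescent dye (emission 590 nm), 30 min after compound, following 60 min dye loading containing 100 uM RO 20-1724 at room temperature. Cells: TSHR/CNG HEK 293, with parental CNG HEK 293 as control.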
BRCT inh red: BRCT-phosphoprotein interaction inhibition (red fluorophore) | P38398 | BRCT-phosphopeptide binding, red fluorescence polarization | Potency, µM (titrated, usually from 76.9 µM), without a hit: at the highest dose activity change, negative = inhibition, most hits filed as inhibitors | hit rate 0.03% among 75,000 | AID 892; further: on the % scale 0 is the no-effect control and ±100 the full control effect
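Rhodamine-labelled pBACH1 10-mer (100 nM) bound to BRCT domain (100 nM) at pH 7.3; compounds incubated 12 min room temperature, polarization read. Free peptide defines full inhibition; unlabelled decapeptide titrated as control.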
Pol III holo inh: blocks replication by bacterial DNA polymerase III holoenzyme. Potency, µM (highest dose often 57.1 µM), for inactives: at the highest dose activity change, negative = inhibition. AID 603. reconstituted DNA polymerase III holoenzyme replication, biochemical. hit rate 0.25% among 71,000; further: potency means the concentration at half of the fitted maximal effect; on the % scale 0 is the no-effect control and ±100 the full control effect
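Reconstituted *E. coli* holoenzyme (0.35 nM Pol III, 1 nM beta, 154 nM SSB, 2 nM primase) was preincubated with compound for 15 min at RT. Synthesis on 1.4 nM ssM13Gori ran 35 min, then was stopped with PicoGreen/EDTA and read as dsDNA fluorescence.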
Numbers without * were called inactive; i = inactive; ? = inconclusive; . = no result shown; [ ] = remark or other dose. Rows were chosen to be rich in hits. Some 3.2% of all compounds tested hit in one or more screens of this group. Unless noted, the call rests on the fitted dose curve; in most records, active means well fitted curve in the direction sought with a large enough effect; inconclusive means small, poorly fitted or top-dose-only effect, or another doubt; inactive means no such curve, though single readings can be large; an effect the other way counts as inactive or inconclusive.

SMILES	HEK293 cAMP ctrl	TsaE inh	BRCT PPI green	TSHR agonist	BRCT inh red	Pol III holo inh
Cc1nc2cnc(N3CCN(C)CC3)nc2n(Cc2ccc(F)cc2)c1=O	25%	i	-1%	5%	-1%	-6%
Cc1ccccc1-c1cncnc1Nc1ccc(F)cc1	15%	i	-1%	.	-1%	-2%
Cc1nn(-c2ccccc2)c2sc(C(=O)N(CC(=O)NC(C)(C)C)Cc3ccco3)cc12	16µM*	i	0%	?	-2%	-5%
COC(=O)NC(CC(C)=O)c1ccc2c(c1)OCO2 (configuration not stated)	0%[11.4 µM]	.	0%[15.4 µM]	3%[11.4 µM]	1%[15.4 µM]	.
O=C(O)c1cccc(OCCO)c1	7%[11.4 µM]	i	0%[15.4 µM]	5%[11.4 µM]	-1%[15.4 µM]	-5%[11.4 µM]
NCC1O[C@@H](O[C@@H]2C(O)[C@H](O[C@H]3OC(CO)C(O)C(N)C3O)[C@@H](N)C[C@H]2N)C(N)C(O)C1O (some centres not stated)	.	.	-1%[3.08 µM]	.	-1%	.
COc1cccc(-c2noc(C3CCCN(C(=O)Cc4ccccc4)C3)n2)c1 (configuration not stated)	?	i	3%	?	-1%	2%
CC(C)NC(=O)N1CC2(CCN(C(=O)c3ccncc3)CC2)C1	4%	i	-2%	1%	1%	-1%
Cc1cc(C)n(-c2nc3ccccc3nc2N2CCCCCC2)n1	20µM*	i	2%	?	0%	-1%
Clc1ccc(CSCCc2ccncc2)cc1Cl	10%[11.4 µM]	i	-2%[15.4 µM]	9%[11.4 µM]	-1%[15.4 µM]	-10%[11.4 µM]
COC(=O)c1cc(CSc2nnc(NC3CCCCC3)s2)oc1C	13µM*	i	-1%	?	1%	-8%
CCCc1cc(C(=O)Cc2ccc(C(=O)OCC)o2)c(O)cc1O	20µM*	i	0%	?	-2%	-8%
CCC(C)(C)n1nnnc1CN(Cc1ccc(Cl)cc1)Cc1ccco1	10µM*	i	1%	?	-3%	-7%
CCc1ccccc1NC(=O)CSC1=C(C#N)C(c2ccc3c(c2)OCO3)C2=C(CCCC2=O)N1 (configuration not stated)	8%	i	-1%	11%	-2%	1%
c1ccc(-c2noc(CSc3nnc(Cc4cccs4)n3-c3ccccc3)n2)cc1	25µM*	i	1%	?	-2%	-10%
CNc1nc(-c2cccc(NS(C)(=O)=O)c2)nc2ccccc12	6%	i	-3%	-1%	-7%	-3%
COC(=O)[C@@]1(Cc2ccc(F)cc2)[C@H]2c3cc(C(=O)N(C)C)n(Cc4ccc(S(C)(=O)=O)cc4)c3C[C@H]2CN1C(=O)c1ccccc1	?	i	25%	?	-2%	14%
O=C(NC1CCCCC1)C(c1cccs1)N(Cc1cccs1)C(=O)c1ccco1 (configuration not stated)	0.4µM*	i	4%	?	0%	-4%
COc1ccc(NC(=O)N2CC[C@@]3(CCCN(C(C)=O)C3)C2)cc1	11%	i	-4%	-3%	0%	0%
Cc1cccc2cc(C#N)c(NCCNC(=O)NC3CCCCC3)nc12	20µM*	i	0%	?	-3%	3%
COc1ccc2oc(C(=O)OCC(=O)c3ccc4c(c3)OCCO4)c(C)c2c1	20µM*	i	-1%	?	0%	-1%
COc1ccc2nc3c(c(-c4ccccc4)c2c1)CCC3	25µM*	i	2%	?	-1%	-2%
CCNc1ccc(S(=O)(=O)C(F)(F)F)cc1NC(=O)C12CCC(CC1)C2	16µM*	i	-3%	?	1%	-2%
N#CC1=C(N)S[C@H](C(=O)C23CC4CC(CC(C4)C2)C3)[C@H]1c1ccncc1	16%	i	0%	1.3µM*	-3%	9%
c1ccc(-c2cc3c(-n4cccc4)ncnc3o2)cc1	20µM*	i	2%	?	0%	-3%
O=c1cc(-c2ccccc2O)oc2c(O)c(O)ccc12	-3%	i	-2%	-6%	-1%	0.5µM*
